In the supplement of paper PMC12645437, “Orthogonal IMiD-Degron Pairs Induce Selective Protein Degradation in Cells” (ACS Chemical Biology, 2025):
Whole data set: some 8,300 sequences, median “log2 fold change of degron read counts, EGFP-low vs EGFP+ sorted cells (limma voom), compound-induced degradation” near -1.1, cut for the highest 2% near 3.2. The sample holds the highest values, similar sequences and a random draw of the others, so the mix is not that of the screen.

Biological target: T1, CRBN, Q96SW2
T1 chain: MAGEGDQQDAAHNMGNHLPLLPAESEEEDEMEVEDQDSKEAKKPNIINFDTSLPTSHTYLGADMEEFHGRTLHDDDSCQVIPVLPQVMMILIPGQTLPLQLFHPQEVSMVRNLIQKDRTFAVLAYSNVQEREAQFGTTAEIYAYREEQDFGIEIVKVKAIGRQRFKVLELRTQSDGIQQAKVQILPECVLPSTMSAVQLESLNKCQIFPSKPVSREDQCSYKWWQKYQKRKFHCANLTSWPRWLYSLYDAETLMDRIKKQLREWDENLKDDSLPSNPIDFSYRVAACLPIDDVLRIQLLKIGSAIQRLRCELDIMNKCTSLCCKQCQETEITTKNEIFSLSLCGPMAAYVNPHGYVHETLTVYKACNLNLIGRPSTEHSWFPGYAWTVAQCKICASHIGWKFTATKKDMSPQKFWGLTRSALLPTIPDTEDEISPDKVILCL
Assay: log2 fold change of degron read counts, EGFP-low vs EGFP+ sorted cells (limma voom), compound-induced degradation; higher = more compound-induced degradation of the degron-EGFP fusion; degrons are variants of IKZF1/3 zinc finger 2; compound dose not given here
Settings: Jurkat, 18 h

[1] = compound: compound 19 (5-tert-butyl-thalidomide)
[2] = compound: compound 22 (5-morpholino-thalidomide)
[3] = compound: compound 33 (diphenyl IMiD analogue)
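Further: pooled lentiviral library of zinc finger degron-EGFP fusions in mCherry-positive Jurkat cells, FACS-sorted after compound exposure, with degron abundance counted by next-generation sequencing.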

B1: 46F_47L_49D_50V_52G_53A_54Y_55F_67L_, Q9UKT9 (peptide)
chain: FLCDVCGAYFTQKGNLLRHIKL
log2 fold change of degron read counts [1]: -2.05
log2 fold change of degron read counts [2]: -2.41
log2 fold change of degron read counts [3]: -1.49
log2 fold change of degron read counts (compound: thalidomide): -1.52

B2: 46F_47S_49N_50V_52G_53A_54R_55F_67L_, Q9UKT9 (peptide)
chain: FSCNVCGARFTQKGNLLRHIKL
log2 fold change of degron read counts [1]: 0.49
log2 fold change of degron read counts [2]: 0.453
log2 fold change of degron read counts [3]: -1.03
log2 fold change of degron read counts (compound: thalidomide): -0.0608

B3: 46F_47R_49N_50Q_52G_53A_54S_55F_67L_, Q9UKT9 (peptide)
chain: FRCNQCGASFTQKGNLLRHIKL
log2 fold change of degron read counts [1]: -1.71
log2 fold change of degron read counts [2]: -2.14
log2 fold change of degron read counts [3]: -0.702
log2 fold change of degron read counts (compound: thalidomide): -1.17

B4: 46F_47D_49E_50I_52G_53R_54E_55F_67L_, Q9UKT9 (peptide)
chain: FDCEICGREFTQKGNLLRHIKL
log2 fold change of degron read counts [1]: -2.21
log2 fold change of degron read counts [2]: -2.29
log2 fold change of degron read counts [3]: -2.42
log2 fold change of degron read counts (compound: thalidomide): -2.31

B5: 46F_47H_49N_50V_52G_53A_54Q_55F_67L_, Q9UKT9 (peptide)
chain: FHCNVCGAQFTQKGNLLRHIKL
log2 fold change of degron read counts [1]: -0.612
log2 fold change of degron read counts [2]: 0.00036
log2 fold change of degron read counts [3]: 0.0621
log2 fold change of degron read counts (compound: thalidomide): -0.871

B6: 46F_47C_49P_50I_52G_53H_54N_55F_67L_, Q9UKT9 (peptide)
chain: FCCPICGHNFTQKGNLLRHIKL
log2 fold change of degron read counts [1]: -2.22
log2 fold change of degron read counts [2]: -2.17
log2 fold change of degron read counts [3]: -1.7
log2 fold change of degron read counts (compound: thalidomide): -1.28

B7: 46F_47Y_49E_50Q_52G_53A_54H_55F_67L_, Q9UKT9 (peptide)
chain: FYCEQCGAHFTQKGNLLRHIKL
log2 fold change of degron read counts [1]: -0.125
log2 fold change of degron read counts [2]: 0.783
log2 fold change of degron read counts [3]: 0.184
log2 fold change of degron read counts (compound: thalidomide): -1.6

B8: 46F_47V_49P_50I_52G_53A_54N_55F_67L_, Q9UKT9 (peptide)
chain: FVCPICGANFTQKGNLLRHIKL
log2 fold change of degron read counts [1]: 0.327
log2 fold change of degron read counts [2]: 2.63
log2 fold change of degron read counts [3]: 1.9
log2 fold change of degron read counts (compound: thalidomide): 2.81

B9: 46F_47F_49P_50I_52G_53A_54N_55F_67L_, Q9UKT9 (peptide)
chain: FFCPICGANFTQKGNLLRHIKL
log2 fold change of degron read counts [1]: 2.81
log2 fold change of degron read counts [2]: 3.66
log2 fold change of degron read counts [3]: 1.86
log2 fold change of degron read counts (compound: thalidomide): 1.33

B10: 46F_47N_49P_50I_52G_53A_54N_55F_67L_, Q9UKT9 (peptide)
chain: FNCPICGANFTQKGNLLRHIKL
log2 fold change of degron read counts [1]: 2.14
log2 fold change of degron read counts [2]: 0.903
log2 fold change of degron read counts [3]: 0.95
log2 fold change of degron read counts (compound: thalidomide): 0.651

B11: 46F_47D_49P_50I_52G_53A_54N_55F_67L_, Q9UKT9 (peptide)
chain: FDCPICGANFTQKGNLLRHIKL
log2 fold change of degron read counts [1]: 2.63
log2 fold change of degron read counts [2]: 0.285
log2 fold change of degron read counts [3]: 2.3
log2 fold change of degron read counts (compound: thalidomide): 2.15

B12: 46F_47Q_49P_50I_52G_53A_54N_55F_67L_, Q9UKT9 (peptide)
chain: FQCPICGANFTQKGNLLRHIKL
log2 fold change of degron read counts [1]: 0.555
log2 fold change of degron read counts [2]: 2.18
log2 fold change of degron read counts [3]: 2.19
log2 fold change of degron read counts (compound: thalidomide): 3.58

B13: 46F_47Y_49P_50I_52G_53A_54N_55F_67L_, Q9UKT9 (peptide)
chain: FYCPICGANFTQKGNLLRHIKL
log2 fold change of degron read counts [1]: 3.19
log2 fold change of degron read counts [2]: 3.46
log2 fold change of degron read counts [3]: 2.38
log2 fold change of degron read counts (compound: thalidomide): 1.52

B14: 46F_47L_49P_50I_52G_53A_54N_55F_67L_, Q9UKT9 (peptide)
chain: FLCPICGANFTQKGNLLRHIKL
log2 fold change of degron read counts [1]: 0.744
log2 fold change of degron read counts [2]: 0.272
log2 fold change of degron read counts [3]: 1.69
log2 fold change of degron read counts (compound: thalidomide): 1.77

B15: 46F_47R_49P_50I_52G_53A_54N_55F_67L_, Q9UKT9 (peptide)
chain: FRCPICGANFTQKGNLLRHIKL
log2 fold change of degron read counts [1]: -0.337
log2 fold change of degron read counts [2]: -0.426
log2 fold change of degron read counts [3]: 1.12
log2 fold change of degron read counts (compound: thalidomide): 1.57

B16: 46F_47E_49P_50I_52G_53A_54N_55F_67L_, Q9UKT9 (peptide)
chain: FECPICGANFTQKGNLLRHIKL
log2 fold change of degron read counts [1]: 0.136
log2 fold change of degron read counts [2]: -0.0311
log2 fold change of degron read counts [3]: 2.92
log2 fold change of degron read counts (compound: thalidomide): 3.27

B17: 46F_47M_49P_50I_52G_53A_54N_55F_67L_, Q9UKT9 (peptide)
chain: FMCPICGANFTQKGNLLRHIKL
log2 fold change of degron read counts [1]: -0.073
log2 fold change of degron read counts [2]: 1.2
log2 fold change of degron read counts [3]: 2.87
log2 fold change of degron read counts (compound: thalidomide): 1.98

B18: 46F_47S_49P_50I_52G_53A_54N_55F_67L_, Q9UKT9 (peptide)
chain: FSCPICGANFTQKGNLLRHIKL
log2 fold change of degron read counts [1]: 2.46
log2 fold change of degron read counts [2]: 1.78
log2 fold change of degron read counts [3]: 1.97
log2 fold change of degron read counts (compound: thalidomide): 1.54

B19: 46F_47T_49P_50I_52G_53A_54N_55F_67L_, Q9UKT9 (peptide)
chain: FTCPICGANFTQKGNLLRHIKL
log2 fold change of degron read counts [1]: 0.0113
log2 fold change of degron read counts [2]: 2.63
log2 fold change of degron read counts [3]: 1.93
log2 fold change of degron read counts (compound: thalidomide): 2.85

B20: 46F_47H_49P_50Q_52G_53A_54W_55F_67L_, Q9UKT9 (peptide)
chain: FHCPQCGAWFTQKGNLLRHIKL
log2 fold change of degron read counts [1]: -1.82
log2 fold change of degron read counts [2]: -2.04
log2 fold change of degron read counts [3]: -1.61
log2 fold change of degron read counts (compound: thalidomide): -2.14

B21: 46F_47L_49D_50I_52G_53A_54E_55F_67L_, Q9UKT9 (peptide)
chain: FLCDICGAEFTQKGNLLRHIKL
log2 fold change of degron read counts [1]: -0.631
log2 fold change of degron read counts [2]: -2.41
log2 fold change of degron read counts [3]: -1.1
log2 fold change of degron read counts (compound: thalidomide): -0.617

B22: 46F_47D_49D_50Q_52G_53A_54Y_55F_67L_, Q9UKT9 (peptide)
chain: FDCDQCGAYFTQKGNLLRHIKL
log2 fold change of degron read counts [1]: -2.22
log2 fold change of degron read counts [2]: -2.78
log2 fold change of degron read counts [3]: -2.57
log2 fold change of degron read counts (compound: thalidomide): -2.51

B23: 46F_47W_49P_50I_52G_53A_54N_55F_67L_, Q9UKT9 (peptide)
chain: FWCPICGANFTQKGNLLRHIKL
log2 fold change of degron read counts [1]: 2.99
log2 fold change of degron read counts [2]: 3.64
log2 fold change of degron read counts [3]: 1.91
log2 fold change of degron read counts (compound: thalidomide): 1.51

B24: 46F_47I_49P_50I_52G_53A_54N_55F_67L_, Q9UKT9 (peptide)
chain: FICPICGANFTQKGNLLRHIKL
log2 fold change of degron read counts [1]: -0.552
log2 fold change of degron read counts [2]: 2.74
log2 fold change of degron read counts [3]: 2.01
log2 fold change of degron read counts (compound: thalidomide): 2.63

B25: 46F_47A_49P_50I_52G_53A_54N_55F_67L_, Q9UKT9 (peptide)
chain: FACPICGANFTQKGNLLRHIKL
log2 fold change of degron read counts [1]: 3.04
log2 fold change of degron read counts [2]: 1.85
log2 fold change of degron read counts [3]: 1.61
log2 fold change of degron read counts (compound: thalidomide): 1.07

B26: 46L_47T_49E_50I_52G_53F_54G_55C_67L_, Q9UKT9 (peptide)
chain: LTCEICGFGCTQKGNLLRHIKL
log2 fold change of degron read counts [1]: 0.777
log2 fold change of degron read counts [2]: 1.03
log2 fold change of degron read counts [3]: 0.337
log2 fold change of degron read counts (compound: thalidomide): 1.18

B27: 46F_47H_49P_50I_52G_53A_54Y_55F_67L_, Q9UKT9 (peptide)
chain: FHCPICGAYFTQKGNLLRHIKL
log2 fold change of degron read counts [1]: 2.3
log2 fold change of degron read counts [2]: 1.96
log2 fold change of degron read counts [3]: 1.93
log2 fold change of degron read counts (compound: thalidomide): 0.872

B28: 46F_47N_49N_50Q_52G_53H_54K_55F_67L_, Q9UKT9 (peptide)
chain: FNCNQCGHKFTQKGNLLRHIKL
log2 fold change of degron read counts [1]: -2.94
log2 fold change of degron read counts [2]: -2.21
log2 fold change of degron read counts [3]: -2.62
log2 fold change of degron read counts (compound: thalidomide): -2.32
